Reference: PMC5540273 (PLoS ONE, 2017)

Assays:
Settings in all cases: concentration: 1 μM, replicates: in singlicate; n = 1
[1] = tested on: TYK2(JH2domain-pseudokinase)
TYRO3 = tested on: TYRO3
ULK1 = tested on: ULK1
ULK2 = tested on: ULK2
ULK3 = tested on: ULK3
VEGFR2 = tested on: T1, VEGFR2
T1 construct: gene KDR

VPS34 = tested on: T2, VPS34
T2 construct: gene PIK3C3

VRK2 = tested on: VRK2
WEE1 = tested on: WEE1
WEE2 = tested on: WEE2
WNK1 = tested on: WNK1
WNK2 = tested on: WNK2
WNK3 = tested on: WNK3
WNK4 = tested on: WNK4
YANK1 = tested on: T3, YANK1
T3 construct: gene STK32A

YANK2 = tested on: T4, YANK2
T4 construct: gene STK32B

YANK3 = tested on: T5, YANK3
T5 construct: gene STK32C

YES = tested on: T6, YES
T6 construct: gene YES1

YSK1 = tested on: T7, YSK1
T7 construct: gene STK25

YSK4 = tested on: T8, YSK4
T8 construct: gene MAP3K19
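Also: KINOMEscan kinase panel screen.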

Compound | %Inh [1] [%] | %Inh (TYRO3) [%] | %Inh (ULK1) [%] | %Inh (ULK2) [%] | %Inh (ULK3) [%] | %Inh (VEGFR2) [%] | %Inh (VPS34) [%] | %Inh (VRK2) [%] | %Inh (WEE1) [%] | %Inh (WEE2) [%] | %Inh (WNK1) [%] | %Inh (WNK2) [%] | %Inh (WNK3) [%] | %Inh (WNK4) [%] | %Inh (YANK1) [%] | %Inh (YANK2) [%] | %Inh (YANK3) [%] | %Inh (YES) [%] | %Inh (YSK1) [%] | %Inh (YSK4) [%]
O=c1[nH]cc(-c2ccc(N3CCOCC3)cc2)c2sc(-c3cn[nH]c3)cc12 [GSK2276055] | 64 | 0 | 0 | 0 | 9 | 17 | 0 | 0 | 4 | 0 | 7 | 1 | 8 | 0 | 8 | 0 | 16 | 0 | 26 | 98.1
COc1cc(Nc2nccc(N3CCC(NC(=O)Nc4cccc(C(C)=O)c4)C3)n2)cc(OC)c1OC (stereo not shown) [GSK1379753] | 19 | 0 | 18 | 0 | 78 | 0 | 0 | 0 | 6 | 0 | 0 | 65 | 59 | 41 | 14 | 0 | 0 | 12 | 2 | 75
c1ccc(Oc2ccc(Nc3ccnc4cc(-c5ccc(CNCCN6CCOCC6)o5)ccc34)cc2)nc1 [GW567145] | 13 | 0 | 14 | 0 | 7 | 0 | 2 | 30 | 1 | 0 | 0 | 21 | 43 | 8 | 0 | 0 | 32 | 48 | 2 | 35
COc1cc2c(cc1OCCN1CCNCC1)ncc1c3ccc(C#N)cc3[nH]c21 | 15 | 0 | 91.9 | 99.8 | 47 | 49 | 0 | 15 | 0 | 0 | 12 | 41 | 7 | 9 | 5 | 0 | 0 | 0 | 1 | 87
Nc1ncnc2c1nc(-c1ccccc1)n2-c1ccccc1 [SKF-97293] | 54 | 9 | 51 | 35 | 50 | 23 | 44 | 36 | 4 | 0 | 47 | 5 | 48 | 28 | 3 | 21 | 0 | 0 | 4 | 54
O=C(Nc1cccc(-c2nn3ccccc3c2-c2ccnc(Nc3cccc(F)c3)n2)c1)c1c(F)ccc(F)c1Cl [GSK357952] | 0 | 81 | 21 | 0 | 13 | 12 | 22 | 0 | 0 | 3 | 3 | 0 | 43 | 0 | 34 | 75 | 23 | 98.7 | 0 | 0
O=C(Nc1cccc(-c2nn3ccccc3c2-c2ccnc(Nc3cccc(C(F)(F)F)c3)n2)c1)c1c(F)cccc1F [GSK292658] | 0 | 67 | 31 | 9 | 5 | 8 | 0 | 0 | 0 | 0 | 5 | 15 | 0 | 27 | 12 | 7 | 23 | 95.2 | 0 | 0
COc1ccc(Nc2nccc(NCCNC(=O)c3cc4ccccc4s3)n2)cc1 [GSK1379896] | 0 | 11 | 14 | 0 | 0 | 0 | 18 | 17 | 14 | 0 | 6 | 55 | 10 | 29 | 12 | 0 | 0 | 5 | 0 | 0
